Data on 40 compounds can be found in PubChem BioAssay (EPA / NIEHS).

The structures appear in SMILES notation. “And” between values parts separate entries of the source, which are not always exact repeats. Equal entries are not always repeated. The source made the active and inactive calls. How the source made its calls: active means hit-call score of the fitted dose curve at least 0.9, where 1 is the maximum; inactive means score below 0.9.

A word on the AC50: it is the concentration at which the activity in the assay is half-maximal.

Read-out in the experiment: Monokine induced gamma interferon (MIG), CXCL9 (gene 4283)
The experiment is described as follows: BSK_3C_MIG: BioMAP Diversity Plus: 3C Assay for Monokine induced gamma interferon (MIG) Biomarker Activity (AID 2283021).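 On AC50: MIG protein level measured by immunoassay in the treated endothelial cultures.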 The conditions noted are these: primary human endothelial cells (HUVEC); actives raise or lower the signal. As to the method:
BSK_3C is a cell-based, multiplexed-readout assay that uses umbilical vein endothelium, a human vascular primary cell, with measurements taken at 24 hours after chemical dosing in a 96-well plate.BSK_3C_MIG is an assay component measured in the BSK_3C assay. It measures MIG antibody related to regulation of gene expression using ELISA technology.Data from the assay component BSK_3C_MIG was analyzed into 1 assay endpoint. This assay endpoint, BSK_3C_MIG, was analyzed with bidirectional fitting relative to DMSO as the negative control and baseline of activity. Using a type of binding reporter, gain or loss-of-signal activity can be used to understand changes in the signaling as they relate to the gene CXCL9. Furthermore, this assay endpoint can be referred to as a primary readout, because this assay has produced multiple assay endpoints where this one serves a signaling function. To generalize the intended target to other relatable targets, this assay endpoint is annotated to the cytokine intended target family, where the subfamily is chemotactic factor.
The levels of cell surface (or secreted, indicated by the prefix "s") biomarker endpoints were measured by ELISA. Overt cytotoxicity to cells in confluent adherent cultures (all systems other than the BT system) was assessed by measuring total protein levels using sulforhodamine B (SRB) staining in parallel cultures at the time of biomarker measurements, indicated as SRB endpoints. For proliferation assays for adherent cell types, individual cell types are cultured at sub-confluence and relative cell numbers quantified by SRB staining at time points optimized for each system (48 h: 3C and CASM3C systems; 72 h: BT and HDF3CGF systems; 96 h: SAg system). SRB was performed by staining cells with 0.1% SRB after fixation with 10% TCA and reading wells at 560 nm.Viability and proliferation of PBMC (T cells) was quantified by Alamar Blue reduction for the SAg and BT systems. For PBMC viability (referred to as PBMC Cytotoxicity within the assay endpoint names), cells were plated (75,000/well in a 96-well plate) and then chemical samples added for 1 h before addition of activators, SEB and TSST-1 (20 ng/mL final concentration each). Cells were incubated for 90 h. Then, Alamar Blue (20 uL/well) (Invitrogen, Cat DAL1100) was added for 6 h, and the plates were read with a fluorescence microplate reader at 546/580 nm (excitation/emission). For PBMC proliferation, cells were plated and activated as above but incubated for only 16 h prior to addition of Alamar Blue. Plates were read after 6 h.
In the case of `CCN(CC)c1ccc2c(c1)Oc1cc(N(CC)CC)ccc1C21OC(=O)c2ccccc21`, the outcome was inactive.
The same measure, in the same setting: the value for `NC(=O)C(F)(F)C(F)(F)C(F)(F)C(F)(F)C(N)=O` was “inactive”.
`Cc1cc(O)c(C(C)(C)C)cc1C(C)(C)C`: the concentration at half-maximal activity (AC50) is 11.5 µM (active).
In the case of `Cc1ccc(O)c(-n2nc3ccccc3n2)c1`, the outcome was inactive.
As for `O=C(Cl)C(F)(F)C(F)(F)C(F)(F)C(F)(F)C(F)(F)C(F)(F)F`, the outcome was inactive.
On to `CCOC(C=C(C)CCC=C(C)C)OCC`, for which the concentration at half-maximal activity (AC50) is 36 µM (active).
For `C=CC(=O)OCCC(F)(F)C(F)(F)C(F)(F)C(F)(F)F`, the result was inactive.
`CC(C)CCCC(C)CCO` (stereo not given): the result was inactive.
As to `O=C(O)C(F)(F)C(F)(F)C(F)(F)OC(F)(F)F`, the outcome was inactive.
Turning to `O=S(=O)(OCC(F)(F)F)C(F)(F)C(F)(F)C(F)(F)C(F)(F)F`, the outcome was inactive.
On to `O=S(=O)(O)CCC(F)(F)C(F)(F)C(F)(F)C(F)(F)C(F)(F)C(F)(F)C(F)(F)C(F)(F)F`, for which the result was inactive.
On to `OCCCCC(F)(F)C(F)(F)C(F)(F)C(F)(F)F`, for which the result was inactive.
`CC1=CC2C3C=CC(C3)C2C1C` (stereo not given): the result was inactive.
Still for that read-out and setting: the value for `C[C@]12CC[C@H]3C(=CCc4cc(O)ccc43)[C@@H]1CCC2=O` was “inactive”.
Turning to `CCN=C1C=CC(=C(c2ccc(N(CC)CC)cc2)c2ccc(N(CC)CC)cc2)c2ccccc21`, the half-maximal activity concentration (AC50) is 2.92 µM (active) and 3.32 µM (active).
For `NS(=O)(=O)C(F)(F)C(F)(F)C(F)(F)C(F)(F)C(F)(F)C(F)(F)F`, the outcome was inactive.
Consider `FC(F)(F)C(F)(F)C(F)(F)CC1CO1` (stereo not given), for which the result was inactive.
Regarding `C=CC(=O)OCC(F)(F)C(F)(F)C(F)(F)COC(=O)C=C`, the concentration at half-maximal activity (AC50) was 24.7 µM (active) and 22.7 µM (active).
For the compound `C[Si](Cl)(Cl)CCC(F)(F)C(F)(F)C(F)(F)C(F)(F)C(F)(F)C(F)(F)F`, the result was inactive.
`O=C(O)C(F)(F)C(F)(F)C(F)(F)C(=O)O`: the outcome was inactive.
`OCC(F)(F)C(F)(F)C(F)(F)C(F)(F)C(F)(F)C(F)(F)CO`: the outcome was inactive.
Take `CO[Si](C)(CCC(F)(F)C(F)(F)C(F)(F)C(F)(F)C(F)(F)C(F)(F)F)OC`: the outcome was inactive.
In the case of `O=C1c2c(O)ccc(Nc3ccc(CCO)cc3)c2C(=O)c2c([N+](=O)[O-])ccc(O)c21`, the AC50 is 34.2 µM (active).
As for `COC(F)(C(F)F)C(F)(F)F` (stereo not given), the result was inactive.
With `Nc1cc([N+](=O)[O-])cc(Cl)c1O`, the outcome was inactive.
The same measure, in the same setting: the value for `FC(F)(F)C(F)(F)C(F)(F)C(F)(F)C(F)(F)C(F)(F)CC[Si](Cl)(Cl)Cl` was “inactive”; that for `NC(=O)C(F)(F)C(F)(F)C(F)(F)F` was “inactive”.
Turning to `O=C(O)CCC(F)(F)C(F)(F)C(F)(F)C(F)(F)C(F)(F)C(F)(F)C(F)(F)F`, the result was inactive.
Same read-out and setting: next, `FC(F)(F)C(F)(F)C(F)(F)C(F)(F)C(F)(F)C(F)(F)C(F)(F)CCI`: “inactive”; `NC(O)(C(F)(F)F)C(F)(F)F`: “inactive”.
For `O=C=Nc1cccc2c(N=C=O)cccc12`, the outcome was inactive.
Regarding `OCCCC(F)(F)C(F)(F)C(F)(F)C(F)(F)C(F)(F)C(F)(F)C(F)(F)C(F)(F)F`, the AC50 is 50.9 µM (active) and 52.6 µM (active).
Consider `CCN(CC)c1ccc(C=O)c(O)c1`, for which the result was inactive.
The same measure, in the same setting: the value for `C=C(C)C(=O)OCC(F)(F)C(F)(F)C(F)(F)C(F)F` was “inactive”.
For `O=C(Cl)C(F)(F)C(F)(F)C(F)(F)C(F)(F)C(F)(F)C(F)(F)C(F)(F)F`, the outcome was inactive.
Same read-out and setting: next, `O=C(F)C1(F)C(F)(F)C(F)(F)C(F)(F)C(F)(F)C1(F)F`: “inactive”.
The same measure, in the same setting: next, `NCC(F)(F)C(F)(F)C(F)(F)C(F)(F)C(F)(F)C(F)(F)C(F)(F)C(F)(F)F`: “inactive”; `CN(C(=O)C(F)(F)C(F)(F)C(F)(F)F)[Si](C)(C)C`: “inactive”; `O=S(=O)(O)CCC(F)(F)C(F)(F)C(F)(F)C(F)(F)F`: “inactive”.
The same measure, in the same setting: the value for `Brc1nc2ccccc2s1` was “inactive”.
